Among the data in PubChem BioAssay (NCATS) are outcome and Potency values, retold here.

Test [1] is described as follows: HPAF-II 24hr Apoptosis Induction qHTS against the NCATS CANVASS Library (AID 1347356). The procedure, abridged:
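500 HPAF-II cells/well; compounds in 11-pnt qHTS; 24 h, 37 C/5% CO2; Caspase-Glo 3/7 added, 15 min RT dark; luminescence read. Doxorubicin control.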
Background: In qHTS, concentration-response curves come from the screen itself.

Test [2] can be described thus: HEK293 18hr Apoptosis Induction qHTS against the NCATS CANVASS Library (AID 1347357). In outline:
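Caspase-Glo 3/7 luminescence (15 min, room temperature) measured apoptosis after an 18-hour, 37 degrees C exposure of HEK293 cells (500 cells/well) to compounds in 11 points.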

The nature of test [3]: HEK293 24hr Apoptosis Induction qHTS against the NCATS CANVASS Library (AID 1347359). In outline: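 HEK293 cells (500/well, DMEM + 10% FBS) were exposed to compounds in an 11-point series for 24 hours at 37 degrees C, then caspase-3/7 activity was read by Caspase-Glo DEVD luciferase luminescence after 15 min.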
A short description of test [4]: HPAF-II 18hr Apoptosis Induction qHTS against the NCATS CANVASS Library (AID 1347360). In outline:
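Caspase-3/7 activation was measured with luminescent Caspase-Glo 3/7 reagent (15 min, RT) in HPAF-II cancer cells (500 cells/well). Before detection, cells had been treated for 18 h at 37 C with compounds (11 points).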

Test [5] relates to NAD(P)H diaphorase (Clostridium kluyveri). Nature of the test: Diaphorse counterscreen qHTS: Assay Interference Panel against the NCATS CANVASS Library (AID 1347362). The procedure, abridged:
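Clostridium kluyveri diaphorase in PBS with 0.01% Tween-20 was preincubated 15 min at room temperature in the dark with compounds (11-point series). Resorufin fluorescence (ex 525/20, em 598/25) was read 5 min after adding resazurin/NADH.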
Background: The purpose of a counterscreen is to sort out artefacts and off-target activity.

The target of test [6] is Luciferin 4-monooxygenase (Photinus pyralis) (UniProt P08659). Nature of the test: Firefly luciferase counterscreen qHTS: Assay Interference Panel against the NCATS CANVASS Library (AID 1347363). Further: series mostly up to about 57 µM. The procedure, abridged:
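Purified P. pyralis luciferase was added to compounds (11-point series) preincubated 15 min at room temperature with substrate containing 0.013 mM D-luciferin and 0.013 mM ATP; luminescence was read after 5 min.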

Test [7] in a line: KB-3-1 Cancer Cell Toxicity qHTS against the NCATS CANVASS Library (AID 1347366). Further: nearly all actives have a fitted effect of over 75% in size. The procedure, abridged: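 CellTiter-Glo luminescence measured viability after 72 h at 37C. KB-3-1 cells were seeded at 500 per well in DMEM/10% FBS.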
A short description of test [8]: qHTS for ATAD5 Agonist screened against the NCATS CANVASS Library (AID 1347367).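 Further: luciferase reporter driven by ATAD5 which rises upon DNA damage.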 The procedure, abridged: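 Genotoxicity via ATAD5-luciferase luminescence after 16 h compound exposure (11-point series) at 37C in HEK293T-ATAD5 cells. CellTiter-Fluor viability read precedes the luminescence read; MMS serves as positive control.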
Test [9] is described as follows: G06 Cancer Cell Toxicity qHTS against the NCATS CANVASS Library (AID 1347368). Further: nearly all actives have a fitted effect of over 60% in size. Further: potency means the concentration at half of the fitted maximal effect. In outline:
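ATP luminescence (CellTiterGlo) readout of cytotoxicity. Canine G06 glioma cells, 500/well, 72 hr incubation at 37C with compounds; bortezomib titration served as control.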

The nature of test [10]: MCF7 Cancer Cell Toxicity qHTS against the NCATS CANVASS Library (AID 1347369). The procedure, abridged:
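Cytotoxicity was measured as CellTiterGlo luminescence (ATP) after 72 h at 37 °C. The cells were MCF7 at 500 per well, with an 11-point compound concentration series.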

The nature of test [11]: qHTS for ATAD5 Antagonist screened against the NCATS CANVASS Library (AID 1347370).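 Further: HEK293T cells carrying an ATAD5 luciferase reporter co-treated with 10 µM 5-fluorouridine; series mostly up to about 46 µM; nearly all actives have a fitted effect of over 65% in size.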 The procedure, abridged: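 HEK293T-ATAD5 luc reporter, 2000 cells/well; 5hr attach; cpd + 10 uM 5-FUrd; 16hr 37C, 5% CO2. Readouts: CellTiter-Fluor fluorescence (1hr), then Amplite luciferase luminescence (30min RT).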
A short description of test [12]: J3T Cancer Cell Toxicity qHTS against the NCATS CANVASS Library (AID 1347371). The procedure, abridged: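 Dog glioma J3T, 500 cells/well; cpd 11-pt qHTS; 72 hr, 37C/5% CO2; CellTiterGlo ATP luminescence readout.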
For test [13], the target named is Nuclear receptor subfamily 1 group I member 3 (Homo sapiens) (UniProt Q14994). Briefly: qHTS for Constitutive Androstane Receptor (CAR) Antagonist screened against the NCATS CANVASS Library (AID 1347372).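 Further: cells stimulated with 50 nM CITCO agonist so inhibition reflects antagonism; series mostly up to about 46 µM.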 In outline:
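Cells were seeded and left 4hr to attach, then received compound at 11 concentrations and 50 nM CITCO. Following 24hr incubation, fluorescence viability and luciferase luminescence were read sequentially.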

Test [14] shares this target. Briefly: qHTS for Constitutive Androstane Receptor (CAR) Agonist screened against the NCATS CANVASS Library (AID 1347373).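 Further: every well also contained 1.5 µM PK11195 alongside the test compound.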 In outline: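 Luciferase read-out (ONE-Glo, 30 min RT) of CYP2B6-2.2kb promoter activity in double-stable HepG2-hCAR cells after 24hr compound exposure with 1.5uM PK11195 present; viability measured first by CellTiter-Fluor.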
A short description of test [15]: 10-beta competent E. coli microbial cell viability qHTS against the NCATS CANVASS Library (AID 1347376). Further: series mostly up to about 46 µM. The procedure, abridged: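 Luminescence from BacTiter-Glo ATP detection served as the viability read-out; bacteria (0.2 OD) had been incubated overnight at 37C with pin-transferred compounds at 11 concentrations.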
A short description of test [16]: qHTS for H2AX Agonists against the NCATS CANVASS Library (AID 1347378). In outline:
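Phospho-H2AX (S139) in CHO-K1 lysates measured by HTRF, reported as 665/615 nm emission ratio after 24 hr antibody incubation at room temperature. Cells were first treated with a compound series for 3 hr at 37C (0.76% DMSO final).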

A short description of test [17]: qHTS for Inflammasome Signaling Inhibitors: IL-1-beta AlphaLISA screen against the NCATS CANVASS Library (AID 1347379).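 Further: human THP-1 cells primed with LPS then triggered with ATP.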 The procedure, abridged: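 THP-1, 1 hr compound pre-incubation, then LPS 250 ng/mL + ATP 1.25 mM (final); 16 hr total with compound; IL-1B AlphaLISA, ex 680/em 615 nm; 11-point qHTS, up to 57.5 uM final.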
Test [18] is described as follows: Inflammasome Signaling qHTS Counterscreen: IL-1-beta AlphaLISA counterscreen against the NCATS CANVASS Library (AID 1347381).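 Further: cell-free check with purified IL-1β in medium and no THP-1 cells; series mostly up to about 57 µM.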 The procedure, abridged: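 Here, no cellular stimulation occurs; compounds in an 11-point series meet 4 pg purified IL-1-beta directly. Bead-based AlphaLISA detection follows (1 h acceptor/antibody, then 30 min donor, dark, room temperature), with excitation at 680 nm.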

Test [19] is described as follows: Cytotoxicity qHTS for assessment of Hepg2 cells membrane integrity screened against the NCATS CANVASS Library (AID 1347387). The procedure, abridged:
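LDH release read by fluorescence (560 nm ex/590 nm em) after CytoTox-ONE addition and 10 min RT; signal tracks lysed cells. HepG2, 2000 cells/well, plated overnight; compound 5 hr, 37C, 5% CO2, final 0.59 nM - 46 uM, 11 points.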

Test [20] is described as follows: Viability qHTS for inhibitors of the SERCaMP assay screened against the NCATS CANVASS Library (AID 1347400). Further: series mostly up to about 92 µM; nearly all actives have a fitted effect of over 70% in size. The procedure, abridged: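 CellTiter-Glo luminescence readout after 48 h compound exposure (11-pnt qHTS series) of SH-SY5Y-GLuc SERCaMP MJH297 cells seeded at 1000 cells/well; bortezomib positive control.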

The structures appear in SMILES notation. Results filed as inconclusive are left out. Active and inactive are the calls of the source. The call rests on the fitted dose curve; in most records, active means well fitted curve in the direction sought with a large enough effect; inconclusive means small, poorly fitted or top-dose-only effect, or another doubt; inactive means no such curve, though single readings can be large; an effect the other way counts as inactive or inconclusive.

Chain of Nuclear receptor subfamily 1 group I member 3 (Homo sapiens) (Q14994 whole entry, looked up): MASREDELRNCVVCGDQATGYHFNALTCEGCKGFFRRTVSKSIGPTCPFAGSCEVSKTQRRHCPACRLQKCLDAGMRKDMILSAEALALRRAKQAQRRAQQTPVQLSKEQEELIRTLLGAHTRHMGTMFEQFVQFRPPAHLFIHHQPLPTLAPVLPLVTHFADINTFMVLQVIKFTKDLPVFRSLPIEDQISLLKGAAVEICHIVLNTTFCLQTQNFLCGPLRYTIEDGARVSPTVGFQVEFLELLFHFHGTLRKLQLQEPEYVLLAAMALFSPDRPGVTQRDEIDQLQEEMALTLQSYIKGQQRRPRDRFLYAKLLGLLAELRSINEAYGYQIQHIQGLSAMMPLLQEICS
Chain of Luciferin 4-monooxygenase (Photinus pyralis) (P08659 whole entry, looked up): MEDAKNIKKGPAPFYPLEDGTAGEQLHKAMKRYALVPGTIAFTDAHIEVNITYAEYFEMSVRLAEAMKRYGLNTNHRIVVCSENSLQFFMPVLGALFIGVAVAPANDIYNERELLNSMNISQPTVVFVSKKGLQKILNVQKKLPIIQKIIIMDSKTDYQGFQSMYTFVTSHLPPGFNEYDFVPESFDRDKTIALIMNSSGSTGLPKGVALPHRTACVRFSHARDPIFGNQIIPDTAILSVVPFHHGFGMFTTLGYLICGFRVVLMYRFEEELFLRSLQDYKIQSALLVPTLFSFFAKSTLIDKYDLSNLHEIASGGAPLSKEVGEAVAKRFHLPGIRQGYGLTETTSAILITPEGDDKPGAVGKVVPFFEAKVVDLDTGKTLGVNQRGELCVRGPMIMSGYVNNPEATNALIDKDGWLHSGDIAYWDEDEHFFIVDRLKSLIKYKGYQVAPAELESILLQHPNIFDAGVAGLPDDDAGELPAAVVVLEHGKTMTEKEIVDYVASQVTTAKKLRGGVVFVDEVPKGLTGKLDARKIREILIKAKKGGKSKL

For the compound `CC(=O)N[C@H](C)c1nc(/C=C/C=C/C(=O)CC2CC(=O)CC[C@]2(C)O)cs1` (stereo partly drawn), the result in test [1], in test [15], in test [18] and in [19] was inactive. The Potency result in test [2], in test [3], in test [4], in test [5], in test [6] and in test [7] was “inactive” each time. In addition, the Potency result in test [8], in test [9], in [10], in test [11], in test [12] and in test [13] was “inactive” each time. In addition, the Potency result in test [14], in [16], in [17] and in test [20] was “inactive” throughout.
As for `CN1CC[C@@]2([C@@]34CCN(C)[C@@H]3Nc3ccccc34)c3ccccc3N[C@@H]12`, the call in [1], in test [15], in test [18] and in test [19] was inactive. The Potency entry in [2], in [3], in [4], in test [5], in test [6] and in test [7] was “inactive” each time. The Potency result in test [8], in test [10], in test [11], in [12], in test [13] and in test [14] was “inactive” each time. Moreover, the Potency entry in test [16], in test [17] and in test [20] was “inactive” in each case.
For `C/C=C1/C2=CCCN3C(=O)O[C@H]([C@H]1O)[C@H]23`, the outcome in test [1], in test [18] and in test [19] was inactive. For the same compound, the Potency result in [2], in test [3], in test [4], in [5], in test [6] and in test [7] was “inactive” in each case. Further, the Potency entry in test [8], in test [9], in test [11], in [12], in [14] and in [17] was “inactive” each time. Further, the Potency result in test [20] is “inactive”.
As for `O=C1CC(c2ccc(O)cc2)Oc2cc(O)ccc21` (stereo not drawn), the outcome in test [1], in [15], in [18] and in [19] was inactive. For the same compound, the Potency result in test [2], in test [3], in test [4], in [5], in [7] and in test [8] was “inactive” throughout. In addition, the Potency entry in test [9], in test [10], in [11], in [12], in test [13] and in test [14] was “inactive” throughout. The Potency entry in test [16], in test [17] and in [20] was “inactive” each time.
Take `C[C@@]12CCC[C@@](C)(C(=O)O)[C@H]1CC[C@@]13C[C@@H](CC[C@H]12)[C@](C)(O)C3`: the outcome in test [1], in test [15], in test [18] and in [19] was inactive. Also, the Potency result in [2], in [3], in test [4], in [5], in test [6] and in test [7] was “inactive” each time. Also, the Potency result in test [8], in test [9], in test [10], in test [11], in test [12] and in [13] was “inactive” each time. Also, the Potency entry in test [14], in test [16], in test [17] and in test [20] was “inactive” in each case.
On to `COc1cc2ccc(=O)oc2c(O)c1O[C@@H]1O[C@H](CO)[C@@H](O)[C@H](O)[C@H]1O`, for which the call in [1], in test [15], in [18] and in [19] was inactive. Besides, the Potency result in test [2], in [3], in test [4], in test [5], in test [6] and in [7] was “inactive” throughout. For the same compound, the Potency result in test [8], in [10], in [11], in test [12], in test [13] and in [14] was “inactive” throughout. For the same compound, the Potency entry in [16] and in test [20] was “inactive” in each case. Besides, the Potency in [9] is 8.12 µM (active).
